Experimental data published in PubChem BioAssay (NCI).
This is part of a sample that, as a whole, favours compounds with a hit. Of some 83,000 tested, about 20% had one in any assay.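 Compound tested at a single concentration for 48 hours in 96-well plates; a percent growth value below 10 was scored as active.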 Active and inactive are the calls of the source.

How the values were obtained:
Test in all cases: NCI-60 one-dose screen, 48 h (100 = growth as untreated, 0 = no growth, -100 = all killed)
Conditions in all cases: 10 µM unless noted
DU-145 prostate = system: DU-145 prostate
K-562 leukemia = system: K-562 leukemia
MALME-3M melanoma = system: MALME-3M melanoma
MDA-MB-231 breast = system: MDA-MB-231 breast
RXF 393 renal = system: RXF 393 renal
SF-268 CNS = system: SF-268 CNS
SF-295 CNS = system: SF-295 CNS
SF-539 CNS = system: SF-539 CNS
UACC-257 melanoma = system: UACC-257 melanoma
M14 melanoma = system: M14 melanoma
HCT-15 colon = system: HCT-15 colon
HT29 colon = system: HT29 colon
SNB-19 CNS = system: SNB-19 CNS
U251 CNS = system: U251 CNS
PC-3 prostate = system: PC-3 prostate
SK-MEL-5 melanoma = system: SK-MEL-5 melanoma
UACC-62 melanoma = system: UACC-62 melanoma
LOX IMVI melanoma = system: LOX IMVI melanoma
SK-MEL-28 melanoma = system: SK-MEL-28 melanoma

Measured: growth

O=C1CS/C(=N\Nc2cc(=O)[nH]c3ccccc23)N1c1ccccc1
inactive: DU-145 prostate 111% | K-562 leukemia 86.8% | MALME-3M melanoma 96.9% | MDA-MB-231 breast 78.3% | RXF 393 renal 95.6% | SF-268 CNS 86.1% | SF-295 CNS 96.8% | SF-539 CNS 93% | UACC-257 melanoma 99.9% | M14 melanoma 104% | HCT-15 colon 94.5% | HT29 colon 98.6% | SNB-19 CNS 90.7% | U251 CNS 95% | PC-3 prostate 80.9% | SK-MEL-5 melanoma 96.2% | UACC-62 melanoma 85.5% | LOX IMVI melanoma 88.2% | SK-MEL-28 melanoma 111%

Oc1ccc(Cl)cc1-c1cc(-c2ccc(F)cc2)n[nH]1
inactive: DU-145 prostate 75.9% | K-562 leukemia 63.2% | MALME-3M melanoma 77.8% | MDA-MB-231 breast 27.3% | RXF 393 renal 73.4% | SF-268 CNS 63.6% | SF-295 CNS 49.2% | SF-539 CNS 90.1% | UACC-257 melanoma 96.6% | M14 melanoma 76.6% | HCT-15 colon 30% | HT29 colon 98.7% | SNB-19 CNS 77.6% | U251 CNS 63.8% | PC-3 prostate 63.8% | SK-MEL-5 melanoma 45.2% | UACC-62 melanoma 59.2% | LOX IMVI melanoma 61.3% | SK-MEL-28 melanoma 105%

Cc1cc(C2=NNC(=O)Cc3cc4c(cc32)OCCO4)cc(C)c1N
active: HT29 colon 7.97%
inactive: DU-145 prostate 19.3% | K-562 leukemia 25.5% | MALME-3M melanoma 32.3% | MDA-MB-231 breast 67.5% | RXF 393 renal 37.7% | SF-268 CNS 44.6% | SF-295 CNS 17.1% | SF-539 CNS 19.4% | UACC-257 melanoma 60.1% | M14 melanoma 13.4% | HCT-15 colon 31.7% | SNB-19 CNS 48% | U251 CNS 36.6% | PC-3 prostate 49.1% | SK-MEL-5 melanoma 10.2% | UACC-62 melanoma 44.1% | LOX IMVI melanoma 39.7% | SK-MEL-28 melanoma 42.3%

O=C(NNC(=O)N1c2ccccc2C=Cc2ccccc21)c1ccc2ccccc2c1
inactive: DU-145 prostate 95.5% | K-562 leukemia 87.2% | MALME-3M melanoma 95.6% | MDA-MB-231 breast 94.2% | RXF 393 renal 103% | SF-268 CNS 91.4% | SF-295 CNS 93.5% | SF-539 CNS 92.2% | UACC-257 melanoma 103% | M14 melanoma 101% | HCT-15 colon 95.4% | HT29 colon 88.6% | SNB-19 CNS 95.3% | U251 CNS 92.6% | PC-3 prostate 74.9% | SK-MEL-5 melanoma 92% | UACC-62 melanoma 81.1% | LOX IMVI melanoma 93.6% | SK-MEL-28 melanoma 98.4%

O=c1ccn(C2CC(O)C(O)C(CO)O2)c(=O)[nH]1 (centres undefined)
inactive: DU-145 prostate 121% | K-562 leukemia 109% | MALME-3M melanoma 112% | MDA-MB-231 breast 116% | RXF 393 renal 245% | SF-268 CNS 122% | SF-295 CNS 112% | SF-539 CNS 107% | UACC-257 melanoma 112% | M14 melanoma 105% | HCT-15 colon 117% | HT29 colon 113% | SNB-19 CNS 110% | U251 CNS 125% | PC-3 prostate 89.5% | SK-MEL-5 melanoma 137% | UACC-62 melanoma 105% | LOX IMVI melanoma 109% | SK-MEL-28 melanoma 109%

N#Cc1c(-c2ccccc2)cc(-c2ccccc2)n(CC(=O)NO)c1=O
active: K-562 leukemia 6.26% | LOX IMVI melanoma -90.5%
inactive: DU-145 prostate 61% | MALME-3M melanoma 66% | MDA-MB-231 breast 42.8% | RXF 393 renal 27.9% | SF-268 CNS 52.5% | SF-295 CNS 63.5% | SF-539 CNS 63.9% | UACC-257 melanoma 67.5% | M14 melanoma 64.8% | HCT-15 colon 16.8% | HT29 colon 33.5% | SNB-19 CNS 77% | U251 CNS 52.5% | PC-3 prostate 34.9% | SK-MEL-5 melanoma 14.6% | UACC-62 melanoma 64.5% | SK-MEL-28 melanoma 75.7%

Nc1nc(Nc2cc(Cl)cc(Cl)c2)nn1S(=O)(=O)c1ccc2ccccc2c1
inactive: DU-145 prostate 47.7% | K-562 leukemia 41.5% | MALME-3M melanoma 63% | MDA-MB-231 breast 35.3% | RXF 393 renal 30.6% | SF-268 CNS 52.4% | SF-295 CNS 93.6% | SF-539 CNS 83.5% | UACC-257 melanoma 83.3% | M14 melanoma 78.4% | HCT-15 colon 59.2% | HT29 colon 39.8% | SNB-19 CNS 78% | U251 CNS 37.5% | PC-3 prostate 48.9% | SK-MEL-5 melanoma 86.5% | UACC-62 melanoma 67% | LOX IMVI melanoma 60.1% | SK-MEL-28 melanoma 84.8%

Cc1ccc(S(=O)(=O)NC(=O)n2cc(-c3ccncc3)c(-c3ccc(Cl)c(O)c3)n2)cc1
inactive: DU-145 prostate 132% | K-562 leukemia 98.9% | MALME-3M melanoma 65% | MDA-MB-231 breast 89.8% | RXF 393 renal 114% | SF-268 CNS 117% | SF-295 CNS 109% | SF-539 CNS 92.1% | UACC-257 melanoma 99.4% | M14 melanoma 51.2% | HCT-15 colon 107% | HT29 colon 101% | SNB-19 CNS 117% | U251 CNS 111% | PC-3 prostate 95.3% | SK-MEL-5 melanoma 100% | UACC-62 melanoma 85.2% | LOX IMVI melanoma 93.4% | SK-MEL-28 melanoma 130%

COc1cc(/C=C/C(=O)/C=C/c2cc(OC)c3c(c2)OCO3)cc2c1OCO2
inactive: DU-145 prostate 107% | K-562 leukemia 50.9% | MALME-3M melanoma 98.2% | MDA-MB-231 breast 80.2% | RXF 393 renal 72.4% | SF-268 CNS 88.7% | SF-295 CNS 94.5% | SF-539 CNS 100% | UACC-257 melanoma 103% | M14 melanoma 31.2% | HCT-15 colon 69.1% | SNB-19 CNS 80.3% | U251 CNS 45.1% | PC-3 prostate 83.7% | SK-MEL-5 melanoma 80.9% | UACC-62 melanoma 75.1% | LOX IMVI melanoma 54% | SK-MEL-28 melanoma 119%
active: HT29 colon 6.92%

COc1ccc(-n2c(=O)sc3c(Cl)nc(C)nc32)c(OC)c1
inactive: DU-145 prostate 84.3% | K-562 leukemia 24.9% | MALME-3M melanoma 101% | MDA-MB-231 breast 80.4% | RXF 393 renal 93.5% | SF-268 CNS 63.3% | SF-295 CNS 104% | SF-539 CNS 105% | UACC-257 melanoma 85.1% | M14 melanoma 75.7% | HCT-15 colon 61.3% | HT29 colon 74.1% | SNB-19 CNS 49.6% | U251 CNS 51.6% | PC-3 prostate 85.2% | SK-MEL-5 melanoma 98.1% | UACC-62 melanoma 78.4% | LOX IMVI melanoma 29.1% | SK-MEL-28 melanoma 83.3%

O=C(Nc1ccncc1)C(=O)c1cn(S(=O)(=O)c2ccccc2F)c2ccccc12
inactive: DU-145 prostate 24.9% | K-562 leukemia 22.8% | MALME-3M melanoma 41.2% | MDA-MB-231 breast 39.9% | RXF 393 renal 28.6% | SF-268 CNS 42.2% | SF-295 CNS 22.5% | UACC-257 melanoma 63.1% | M14 melanoma 14.8% | HCT-15 colon 31.7% | SNB-19 CNS 60.6% | U251 CNS 30.7% | PC-3 prostate 40.1% | SK-MEL-5 melanoma 13.5% | UACC-62 melanoma 32.3% | LOX IMVI melanoma 37% | SK-MEL-28 melanoma 61.5%
active: SF-539 CNS 6.94% | HT29 colon 7.48%

O=C1/C(=C/c2ccccc2)CN(C(=O)CCN2CCC(=NO)CC2)C/C1=C\c1ccccc1
inactive: DU-145 prostate 16.1% | UACC-257 melanoma 11.3%
active: K-562 leukemia 6.48% | MALME-3M melanoma -13.2% | MDA-MB-231 breast -32.1% | RXF 393 renal -71% | SF-268 CNS 7.27% | SF-295 CNS -10.5% | SF-539 CNS -30.5% | M14 melanoma 0.212% | HCT-15 colon -42.7% | HT29 colon -81% | SNB-19 CNS -18.6% | U251 CNS -52.7% | PC-3 prostate -7.51% | SK-MEL-5 melanoma -59.2% | UACC-62 melanoma -59.7% | LOX IMVI melanoma -90.7% | SK-MEL-28 melanoma -27.4%

Cn1ccc(Nc2nccc(Oc3ccc(C(=O)Nc4cccc(F)c4)c(Cl)c3)n2)c1
inactive: DU-145 prostate 47.9% | K-562 leukemia 70.6% | MALME-3M melanoma 94.6% | MDA-MB-231 breast 99% | RXF 393 renal 105% | SF-268 CNS 79.4% | SF-295 CNS 61.8% | SF-539 CNS 84.9% | UACC-257 melanoma 79.5% | M14 melanoma 96.9% | HCT-15 colon 91.9% | HT29 colon 100% | SNB-19 CNS 77.6% | U251 CNS 96.2% | PC-3 prostate 63.6% | SK-MEL-5 melanoma 39.5% | UACC-62 melanoma 66.8% | LOX IMVI melanoma 91.9% | SK-MEL-28 melanoma 96.6%

O=C1/C(=C/c2ccc(Cl)cc2)CN(C(=O)CCN2CCC(=NO)CC2)C/C1=C\c1ccc(Cl)cc1
active: DU-145 prostate -89.2% | K-562 leukemia -13.9% | MALME-3M melanoma -49.5% | MDA-MB-231 breast -83.1% | RXF 393 renal -91.3% | SF-268 CNS -60.1% | SF-295 CNS -76.3% | SF-539 CNS -84.5% | UACC-257 melanoma -76.7% | M14 melanoma -45.2% | HCT-15 colon -90.9% | HT29 colon -71.8% | SNB-19 CNS -93.2% | U251 CNS -91.1% | PC-3 prostate -55.2% | SK-MEL-5 melanoma -84.8% | UACC-62 melanoma -75.4% | LOX IMVI melanoma -92.7% | SK-MEL-28 melanoma -89.7%

COc1ccc(-c2[nH]nc(N)c2-c2cc(OC)c3c(c2)OCO3)cc1
inactive: DU-145 prostate 92.3% | K-562 leukemia 22.4% | MALME-3M melanoma 46.9% | MDA-MB-231 breast 43% | RXF 393 renal 95.9% | SF-268 CNS 64.9% | SF-295 CNS 53.9% | SF-539 CNS 59.3% | UACC-257 melanoma 79.3% | M14 melanoma 22.1% | HCT-15 colon 46% | HT29 colon 26% | SNB-19 CNS 68.8% | U251 CNS 54.7% | PC-3 prostate 93.7% | SK-MEL-5 melanoma 54.2% | UACC-62 melanoma 37.2% | LOX IMVI melanoma 56.5% | SK-MEL-28 melanoma 60%

CC12CCC3C4(C)COC(c5ccco5)OC4CCC3(C)C1CC(C1=CCOC1=O)O2 (centres undefined)
inactive: DU-145 prostate 107% | K-562 leukemia 92.6% | MALME-3M melanoma 98.5% | MDA-MB-231 breast 90.2% | RXF 393 renal 99.3% | SF-268 CNS 98.5% | SF-295 CNS 97.9% | SF-539 CNS 107% | UACC-257 melanoma 110% | M14 melanoma 98.6% | HCT-15 colon 97.7% | HT29 colon 105% | SNB-19 CNS 97.3% | U251 CNS 110% | PC-3 prostate 90.5% | SK-MEL-5 melanoma 101% | UACC-62 melanoma 87.8% | LOX IMVI melanoma 106% | SK-MEL-28 melanoma 106%
